Assay [1] is described as follows: Nuclear factor erythroid 2-related factor 2/antioxidant responsive element (Nrf2/ARE) small molecule agonists: qHTS cell viability counter screen in human keratinocytes (AID 1919968; active means well fitted curve in the direction sought with a large enough effect in the repeat runs; an effect the other way counts as inactive or inconclusive; further: nearly all actives have a fitted effect of over 55% in size). Put shortly: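 Seed 1,500 KeratinoSens cells per well, then incubate 5 h at 37 C/5% CO2. Add compounds in DMSO and incubate 23 h. Add CellTiter-Fluor, wait 1 h and read fluorescence.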

Assay [2] in a line: Nuclear factor erythroid 2-related factor 2/antioxidant responsive element (Nrf2/ARE) small molecule agonists: luciferase reporter gene qHTS assay in human keratinocytes (AID 1919969). Further: nearly all actives have a fitted effect of over 35% in size. Further: potency means the concentration at half of the fitted maximal effect. For orientation: In a reporter assay the amount or activity of a reporter protein is the signal.
The target in assay [3] is Gonadotropin-releasing hormone receptor (Homo sapiens) (UniProt P30968). The experiment in a line: Human gonadotropin-releasing hormone receptor (GnRHR) small molecule agonists, calcium flux assay in GnRHR-HEK293 cells (AID 1920063). Further: nearly all actives have a fitted effect of over 35% in size. A digest of the protocol:
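Cells: HEK293 stably expressing human GnRHR. Steps: overnight (18 h) culture, 1 h calcium dye loading at 37 C, compound addition, kinetic fluorescence read at 480/540 nm. Each compound tested at 15 concentrations in triplicate.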

Assay [4] deals with KiSS-1 receptor (Homo sapiens) (UniProt Q969F8). Put plainly: Human kisspeptin (KISS1R) small molecule agonists, calcium flux assay in KISS1R-HEK293 cells (AID 1920064; active means well fitted curve in the direction sought with a large enough effect in the repeat runs; an effect the other way counts as inactive or inconclusive). A digest of the protocol: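 Cells plated and incubated 18 h; dye added, 1 h at 37 C; compounds in DMSO pinned in; signal read at 480/540 nm every second for 3 min. Each compound tested at 15 concentrations in triplicate.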
KiSS-1 receptor (Homo sapiens), sequence (Q969F8 whole entry, looked up): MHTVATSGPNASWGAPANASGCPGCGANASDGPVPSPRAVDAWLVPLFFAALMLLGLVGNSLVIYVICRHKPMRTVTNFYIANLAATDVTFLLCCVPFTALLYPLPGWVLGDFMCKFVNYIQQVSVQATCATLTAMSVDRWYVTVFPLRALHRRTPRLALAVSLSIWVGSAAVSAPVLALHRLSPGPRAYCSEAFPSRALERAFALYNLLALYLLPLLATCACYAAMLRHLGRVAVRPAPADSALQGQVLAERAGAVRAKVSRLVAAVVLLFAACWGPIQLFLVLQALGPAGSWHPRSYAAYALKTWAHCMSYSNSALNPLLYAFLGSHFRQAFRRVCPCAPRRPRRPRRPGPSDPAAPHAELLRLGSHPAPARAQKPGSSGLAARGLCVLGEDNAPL
In general terms: Calcium assays in cells follow changes in intracellular calcium, usually with a dye or a luminescent sensor.

The nature of assay [5]: G protein-coupled receptor (GPCR) small molecule agonists, calcium flux assay: HEK293 wild type cell line counter screen (AID 1920065). Put shortly: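 Counter-screen of the Tox21 10K library for non-specific calcium release: dye-loaded cells received compounds in DMSO and were monitored by kinetic fluorescence (480/540 nm, 3 min). Fifteen concentrations, run in triplicate.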

Assay [6] in a line: p53 small molecule agonists, cell-based qHTS assay with human liver microsomes: qHTS cell viability counter screen (AID 1963579). Further: nearly all actives have a fitted effect of over 45% in size. A digest of the protocol:
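Metabolic activation used human liver microsomes and NADPH, both 0.5 mg/mL final, over 16 hours at 37 C on p53RE-bla cells (4,000/well). Cytotoxicity measured by CellTiter-Glo luminescence, 30 min at room temperature.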
On the technique in general: In qHTS, concentration-response curves come from the screen itself.

The nature of assay [7]: p53 small molecule agonists, cell-based qHTS assay with rat liver microsomes: qHTS cell viability counter screen (AID 1963580). Further: nearly all actives have a fitted effect of over 45% in size. Put shortly: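 Intracellular ATP, by CellTiter-Glo luminescence, defines viability. HCT-116 p53RE-bla cells, 4,000 per well, were compound-treated in the presence of rat liver microsomes and NADPH for 16 h at 37 C.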
The nature of assay [8]: p53 small molecule agonists, cell-based qHTS assay: qHTS cell viability counter screen (AID 1963581). Further: nearly all actives have a fitted effect of over 45% in size. A digest of the protocol:
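Cells: HCT-116 with p53 response element-driven beta-lactamase. Treatment: 16 h, 37 C, compounds in DMSO. Read: CellTiter-Glo luminescence after 30 min RT.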

The target of assay [9] is 5-hydroxytryptamine receptor 2A (Homo sapiens) (UniProt P28223). The experiment in a line: 5-hydroxytryptamine receptor 2A (HTR2A) small molecule antagonists, cell-based qHTS assay (AID 1963586). Further: nearly all actives have a fitted effect of over 45% in size. Put shortly:
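Antagonist-mode intracellular calcium assay: DOI (4 nM) added after 5 min compound pre-incubation at room temperature to dye-loaded HTR2A-CHO cells. Fluorescence followed for 3 min, sampled every second.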

Assay [10] shares this target. The experiment in a line: 5-hydroxytryptamine receptor 2A (HTR2A) small molecule agonists, cell-based qHTS assay (AID 1963587). Further: nearly all actives have a fitted effect of over 30% in size. Put shortly:
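Kinetic calcium-flux fluorescence (2 min, 1 sec intervals) after compound addition in agonist mode. HTR2A-CHO cells were cultured 18 h, then dye-loaded 1 h at 37 C.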

Assay [11] deals with Muscarinic acetylcholine receptor M1 (Homo sapiens) (UniProt P11229). The experiment in a line: Cholinergic receptor muscarinic 1 (CHRM1) small molecule antagonists, cell-based qHTS assay (AID 1963588). Further: nearly all actives have a fitted effect of over 40% in size. Put shortly:
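CHRM1-CHO calcium-flux assay, antagonist mode. Cells were seeded 18 h, dye-loaded 1 h at 37 C and given compound for 5 min at RT, then acetylcholine was added at 50nM. FDSS fluorescence was read 3 min; 15 concentrations, three runs.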

Assay [12] shares this target. The experiment in a line: Cholinergic receptor muscarinic 1 (CHRM1) small molecule agonists, cell-based qHTS assay (AID 1963589). Further: nearly all actives have a fitted effect of over 35% in size. Put shortly: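 Agonist-mode qHTS in CHO cells stably carrying human muscarinic M1. Intracellular calcium is tracked by fluorescence every second after compound transfer; each compound runs at 15 concentrations in three independent runs.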

Assay [13] can be described thus: cAMP Responsive Elements (CRE) small molecule agonists, cell-based qHTS assay (AID 1963590). Put shortly: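 Agonist mode qHTS in CRE-bla HEK 293T cells: compounds dosed from DMSO for 3 h at 37 C/5% CO2, followed by LiveBLAzer B/G FRET substrate for 2 h at room temperature.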
A short description of assay [14]: cAMP Responsive Elements (CRE) small molecule antagonists, cell-based qHTS assay (AID 1963591; active means well fitted inhibition curve with a large enough effect in the signal ratio in the repeat runs, not every such curve was filed as active; the % refers to the signal ratio). A digest of the protocol:
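Antagonist mode: test compounds are co-incubated with the adenylyl cyclase activator NKH477 (0.25 uM final) on CRE-bla HEK293T cells for 3 h at 37 °C, followed by LiveBLAzer substrate loading.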

The target in assay [15] is Beta-2 adrenergic receptor (Homo sapiens) (UniProt P07550). The experiment in a line: Adrenergic beta2 receptor (ADRB2) small molecule antagonists, cell-based qHTS assay (AID 1963592). Further: series mostly up to about 92 µM; nearly all actives have a fitted effect of over 50% in size. A digest of the protocol: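 Cells (CHO, stable ADRB2 overexpression) incubated 18-20hr at 37C; compounds added from DMSO; agonist mix (1nM isoproterenol, 100uM IBMX, 25uM Ro-20-1724) added; 0.5hr RT; d2-cAMP and anti-cAMP-cryptate added; 1hr RT; 665/615 nm read.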
Beta-2 adrenergic receptor (Homo sapiens), sequence (P07550 whole entry, looked up): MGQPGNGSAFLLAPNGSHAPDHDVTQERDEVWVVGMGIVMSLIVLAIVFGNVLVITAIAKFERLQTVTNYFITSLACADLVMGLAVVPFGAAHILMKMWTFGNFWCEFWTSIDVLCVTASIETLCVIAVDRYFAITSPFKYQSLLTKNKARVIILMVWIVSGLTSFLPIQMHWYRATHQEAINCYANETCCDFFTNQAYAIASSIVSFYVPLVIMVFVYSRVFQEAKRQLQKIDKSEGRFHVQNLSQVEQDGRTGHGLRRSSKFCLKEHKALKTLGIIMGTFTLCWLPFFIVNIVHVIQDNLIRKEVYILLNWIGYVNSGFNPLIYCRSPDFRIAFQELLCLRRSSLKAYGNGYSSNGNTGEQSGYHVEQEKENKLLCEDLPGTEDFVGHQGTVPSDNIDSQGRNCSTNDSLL

Assay [16] shares this target. Put plainly: Adrenergic beta2 receptor (ADRB2) small molecule agonists, cell-based qHTS assay (AID 1963593).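 Further: CHO cells stably overexpressing human ADRB2.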 A digest of the protocol:
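CHO cells stably over-expressing ADRB2 were plated overnight at 37C, then dosed with compounds plus a stimulation mix containing 100uM IBMX and 25uM Ro-20-1724 for 0.5hr at room temperature. cAMP was measured by HTRF competition, 1hr.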

Assay [17] has as its target D(2) dopamine receptor (Homo sapiens) (UniProt P14416). The experiment in a line: Dopamine D2 receptor (DRD2) small molecule agonists, cell-based qHTS assay (AID 1963594). Further: nearly all actives have a fitted effect of over 35% in size. Put shortly:
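cAMP accumulation in DRD2-HEK293 cells measured by HTRF after 1 h detection; compounds added 10 min before NKH477 (200nM […]) forskolin-analogue stimulation, 30 min at room temperature, with Ro20-1724 present at 0.1 mM final.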

The target is the same in assay [18]. The experiment in a line: Dopamine D2 receptor (DRD2) small molecule antagonists, cell-based qHTS assay (AID 1963595; active means well fitted inhibition curve with a large enough effect in the signal ratio in the repeat runs, with a control signal flat; the % refers to the signal ratio). A digest of the protocol:
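Stable D2 receptor HEK293 line, 24 h after seeding. Compound preincubated 10 min, then quinpirole (12 nM) with forskolin analogue NKH477 (200 nM), 30 min, room temperature. Detection by time-resolved FRET of cAMP.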

The structures appear in SMILES notation. A number with no mark means an inactive call. Records with an inconclusive call do not appear. Active and inactive are the calls of the source. Unless noted, the call rests on the fitted dose curve.

Our source for the Potency values is PubChem BioAssay (Tox21).

Muscarinic acetylcholine receptor M1 (Homo sapiens), sequence (P11229 whole entry, looked up): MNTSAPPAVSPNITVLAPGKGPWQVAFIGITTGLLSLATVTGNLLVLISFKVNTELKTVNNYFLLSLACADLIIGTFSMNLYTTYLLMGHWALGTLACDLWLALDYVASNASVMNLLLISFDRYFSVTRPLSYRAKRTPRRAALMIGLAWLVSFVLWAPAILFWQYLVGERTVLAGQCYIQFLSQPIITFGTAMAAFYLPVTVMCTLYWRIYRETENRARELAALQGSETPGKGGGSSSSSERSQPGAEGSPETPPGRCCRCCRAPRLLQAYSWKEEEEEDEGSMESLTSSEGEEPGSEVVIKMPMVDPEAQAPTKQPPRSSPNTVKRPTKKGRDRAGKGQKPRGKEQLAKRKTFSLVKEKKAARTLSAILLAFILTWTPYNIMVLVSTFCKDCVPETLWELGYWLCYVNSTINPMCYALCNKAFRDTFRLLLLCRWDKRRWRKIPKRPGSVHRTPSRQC
5-hydroxytryptamine receptor 2A (Homo sapiens), sequence (P28223 whole entry, looked up): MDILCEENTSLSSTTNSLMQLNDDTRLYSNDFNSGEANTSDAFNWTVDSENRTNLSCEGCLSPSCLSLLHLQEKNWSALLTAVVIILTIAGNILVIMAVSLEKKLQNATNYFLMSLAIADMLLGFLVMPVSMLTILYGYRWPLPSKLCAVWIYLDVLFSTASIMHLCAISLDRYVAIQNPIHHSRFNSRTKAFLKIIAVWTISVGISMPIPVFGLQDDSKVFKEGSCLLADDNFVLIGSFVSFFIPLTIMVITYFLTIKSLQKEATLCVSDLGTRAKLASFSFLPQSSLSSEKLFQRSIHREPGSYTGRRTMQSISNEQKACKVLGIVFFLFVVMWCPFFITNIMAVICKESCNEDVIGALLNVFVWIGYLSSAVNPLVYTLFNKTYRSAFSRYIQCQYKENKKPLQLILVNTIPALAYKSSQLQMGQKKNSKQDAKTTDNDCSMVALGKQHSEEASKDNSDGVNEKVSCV
Gonadotropin-releasing hormone receptor (Homo sapiens), sequence (P30968 whole entry, looked up): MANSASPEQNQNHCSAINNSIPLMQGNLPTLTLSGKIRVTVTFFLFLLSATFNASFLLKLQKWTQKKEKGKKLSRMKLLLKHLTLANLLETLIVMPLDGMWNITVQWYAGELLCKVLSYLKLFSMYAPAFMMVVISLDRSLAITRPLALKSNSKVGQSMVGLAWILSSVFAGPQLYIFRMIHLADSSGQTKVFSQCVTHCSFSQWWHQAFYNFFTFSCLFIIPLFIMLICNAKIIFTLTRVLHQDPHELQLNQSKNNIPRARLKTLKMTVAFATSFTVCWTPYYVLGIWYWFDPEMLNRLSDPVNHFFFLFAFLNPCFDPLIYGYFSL
D(2) dopamine receptor (Homo sapiens), sequence (P14416 whole entry, looked up): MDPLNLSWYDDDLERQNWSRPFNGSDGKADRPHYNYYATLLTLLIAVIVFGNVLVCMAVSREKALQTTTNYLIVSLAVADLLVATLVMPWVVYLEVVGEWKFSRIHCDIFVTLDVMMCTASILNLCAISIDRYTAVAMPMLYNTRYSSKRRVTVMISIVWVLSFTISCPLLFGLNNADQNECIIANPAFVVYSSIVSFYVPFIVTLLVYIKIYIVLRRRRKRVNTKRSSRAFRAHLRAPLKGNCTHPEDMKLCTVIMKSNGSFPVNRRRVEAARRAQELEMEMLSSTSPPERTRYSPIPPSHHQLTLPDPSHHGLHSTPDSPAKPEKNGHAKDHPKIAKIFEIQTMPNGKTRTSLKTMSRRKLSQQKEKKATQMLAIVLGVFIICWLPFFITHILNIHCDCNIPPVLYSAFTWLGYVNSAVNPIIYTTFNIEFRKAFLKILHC

As for `CCCSP(=S)(OCC)Oc1ccc(Cl)cc1Cl` (stereo not drawn), the Potency entry in assay [1], in assay [3], in assay [4], in [5], in [6] and in [7] was “inactive” throughout. For the same molecule, the Potency entry in assay [8], in assay [9], in assay [10], in [11], in [12] and in [13] was “inactive” each time. In addition, the Potency entry in assay [14], in assay [15], in [16], in assay [17] and in assay [18] was “inactive” each time. For the same molecule, in [2], the Potency is 61.1 µM (active).
For the molecule `O=C(C(Cl)(Cl)Cl)C(Cl)(Cl)Cl`, the Potency result in [1], in [2], in [3], in assay [4], in assay [5] and in [6] was “inactive” each time. Besides, the Potency result in assay [7], in assay [8], in assay [9], in assay [10], in assay [11] and in assay [12] was “inactive” throughout. Also, the Potency entry in assay [13], in assay [14], in assay [15], in [17] and in [18] was “inactive” throughout.
With `O=S(=O)(O)F`, the Potency result in assay [1], in assay [2], in assay [3], in assay [4], in [5] and in assay [6] was “inactive” in each case. Moreover, the Potency result in assay [7], in assay [8], in assay [9], in [10], in assay [11] and in assay [12] was “inactive” throughout. Also, the Potency result in [13], in assay [14], in [15], in assay [17] and in assay [18] was “inactive” throughout.
`CNC(=O)N(C)c1nc2ccccc2s1`: the Potency result in assay [1], in assay [2], in [3], in [4], in assay [5] and in assay [6] was “inactive” each time. Further, the Potency result in assay [7], in [8], in assay [9], in assay [10], in assay [11] and in assay [12] was “inactive” in each case. In addition, the Potency result in assay [14], in assay [15], in assay [16], in [17] and in assay [18] was “inactive” throughout.
As for `NNCc1ccccc1`, the Potency entry in assay [1], in assay [2], in assay [3], in assay [4], in assay [5] and in [6] was “inactive” in each case. Also, the Potency entry in assay [7], in [8], in [9], in assay [10], in assay [11] and in [12] was “inactive” in each case. Besides, the Potency entry in [13], in [14], in assay [15], in assay [17] and in [18] was “inactive” each time.
For `CC(C)O.CC(C)O.OCCN(CCO)CCO.OCCN(CCO)CCO.[Ti]`, the Potency entry in assay [1], in assay [2], in assay [3], in [4], in assay [5] and in [6] was “inactive” each time. The Potency result in assay [7], in assay [8], in [9], in assay [10], in [11] and in assay [12] was “inactive” in each case. Further, the Potency result in assay [13], in [14], in assay [15], in assay [16], in assay [17] and in assay [18] was “inactive” in each case.
Turning to `O=C(O)C(O)C(O)C(=O)O` (stereo not drawn), the Potency result in assay [1], in assay [2], in assay [3], in [4], in assay [5] and in assay [6] was “inactive” in each case. Further, the Potency result in assay [7], in assay [8], in assay [9], in [10], in [11] and in [12] was “inactive” each time. For the same molecule, the Potency result in assay [13], in [15], in [17] and in assay [18] was “inactive” in each case.
Take `CCC#N`: the Potency entry in assay [1], in assay [2], in assay [3], in assay [4], in assay [5] and in assay [6] was “inactive” in each case. Moreover, the Potency entry in assay [7], in [8], in assay [9], in assay [10], in assay [11] and in [12] was “inactive” in each case. Further, the Potency result in [13], in assay [14], in assay [15], in assay [16], in assay [17] and in assay [18] was “inactive” each time.
